# Measured values: PubChem BioAssay (NCI)
# The panel holds about 83,000 compounds, 20% with a hit somewhere; the sample as a whole holds those more often.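 A percent growth of 40 corresponds to 60% growth inhibition; 0 means no net growth; -100 means all cells died. Active threshold: below 10.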 A number with no mark means an inactive call. Calls of active or inactive are those of the source.
# How the values were obtained:
# Test in all cases: NCI-60 one-dose screen, 48 h (100 = growth as untreated, 0 = no growth, -100 = all killed)
# Conditions in all cases: 10 µM unless noted
# HCT-15 colon = test system: HCT-15 colon
# HT29 colon = test system: HT29 colon
# SNB-75 CNS = test system: SNB-75 CNS
# SNB-19 CNS = test system: SNB-19 CNS
# U251 CNS = test system: U251 CNS
# SK-MEL-5 melanoma = test system: SK-MEL-5 melanoma
# UACC-62 melanoma = test system: UACC-62 melanoma
# LOX IMVI melanoma = test system: LOX IMVI melanoma
# SK-MEL-28 melanoma = test system: SK-MEL-28 melanoma
# SK-MEL-2 melanoma = test system: SK-MEL-2 melanoma
# EKVX NSCLC = test system: EKVX NSCLC
# SN12C renal = test system: SN12C renal
# UO-31 renal = test system: UO-31 renal
# TK-10 renal = test system: TK-10 renal
# ACHN renal = test system: ACHN renal
# CAKI-1 renal = test system: CAKI-1 renal
# A498 renal = test system: A498 renal
# CCRF-CEM leukemia = test system: CCRF-CEM leukemia
# MOLT-4 leukemia = test system: MOLT-4 leukemia
# PC-3 prostate = test system: PC-3 prostate
Compound,growth (HCT-15 colon),growth (HT29 colon),growth (SNB-75 CNS),growth (SNB-19 CNS),growth (U251 CNS),growth (SK-MEL-5 melanoma),growth (UACC-62 melanoma),growth (LOX IMVI melanoma),growth (SK-MEL-28 melanoma),growth (SK-MEL-2 melanoma),growth (EKVX NSCLC),growth (SN12C renal),growth (UO-31 renal),growth (TK-10 renal),growth (ACHN renal),growth (CAKI-1 renal),growth (A498 renal),growth (CCRF-CEM leukemia),growth (MOLT-4 leukemia),growth (PC-3 prostate)
O=C(N/N=C/c1c[nH]c2ccccc12)Nc1ccccc1Cl,7.73% (active),-24.2% (active),5.18% (active),32.8%,13.7%,-38.6% (active),11.4%,-45.1% (active),39.7%,13.9%,2.29% (active),0.991% (active),23.2%,34.2%,10.7%,16.1%,-8.24% (active),9.84% (active),5.56% (active),
COc1cccc(-c2ccc(/C=N/NC(=O)c3[nH]c4ccc(Br)cc4c3-c3ccccc3)s2)c1,3.37% (active),-32.2% (active),36.8%,11.7%,-23% (active),-60.9% (active),-17.1% (active),4.04% (active),,-3.93% (active),17.9%,0.265% (active),19.9%,8.47% (active),7.04% (active),9.77% (active),63.2%,16%,6.82% (active),23.7%
Cn1ncc2c(N)nc(Oc3ccccc3-c3ccccc3)nc21,10.7%,14.9%,8.98% (active),33.8%,32.6%,0.935% (active),26.3%,34.7%,53.7%,-4.9% (active),41.6%,43.3%,48.1%,65.1%,51.6%,29%,105%,25.5%,8.1% (active),
CCCn1c(NC(=O)c2cccc(C(N)=O)c2)nc2ccc(CN3CCCCC3)cc21,67.1%,91%,128%,111%,106%,102%,113%,93.4%,,105%,103%,88%,65.3%,99.3%,60.3%,50.2%,159%,96.4%,98.9%,63.2%
CN(C)c1ccc(/C=C/c2n(Cc3ccc4ccccc4c3)c3ccccc3[n+]2Cc2ccc3ccccc3c2)cc1,-84.4% (active),-31.6% (active),-84.3% (active),-92.5% (active),-67.5% (active),-92.2% (active),-93.3% (active),-95.7% (active),-76% (active),-70.8% (active),-95.8% (active),-80.5% (active),-91.9% (active),-81.1% (active),-97.6% (active),-95.9% (active),-82.1% (active),-48.5% (active),-38.1% (active),
Cc1ccc(C(=O)Nc2cc(-n3ccnc3C)cc(C(F)(F)F)c2)cc1C#Cc1cnc2cccnn12,5.01% (active),-16.8% (active),-28.1% (active),30.3%,22.1%,-67.6% (active),-40% (active),-80.2% (active),,-64.1% (active),3.81% (active),-8.57% (active),0.162% (active),11.6%,-6.55% (active),-41.4% (active),-18.4% (active),5.01% (active),4.23% (active),8.32% (active)
Cc1ccc(C2CC(c3ccc(NC(=O)Nc4ccccc4)cc3)=NN2c2ccc(S(C)(=O)=O)cc2)cc1 (stereo unspecified),-84.4% (active),-55.7% (active),56.9%,4.8% (active),-63.5% (active),-99.9% (active),-80.3% (active),-100% (active),-89.4% (active),-13.7% (active),-2.75% (active),-94% (active),3.37% (active),21.7%,-44.4% (active),5.74% (active),-16.3% (active),9.5% (active),20.3%,
COc1ccc(NC(=O)Nc2nc3ccc([N+](=O)[O-])cc3s2)cc1,9.87% (active),58.1%,62.3%,14.6%,0.863% (active),-70.7% (active),36.2%,33.8%,,33.4%,9.23% (active),9.66% (active),-5.06% (active),29.7%,10.8%,13.9%,,11.2%,8.05% (active),10.5%
Cc1cc(C2(c3cc(C)c(OCC(O)CNc4c(C)n(C)n(-c5ccccc5)c4=O)cc3C(C)C)OC(=O)c3ccccc32)c(C(C)C)cc1OCC(O)CNc1c(C)n(C)n(-c2ccccc2)c1=O (stereo unspecified),19.7%,13.4%,46.6%,48.9%,22.5%,-25.3% (active),24.4%,18.3%,,-5.35% (active),16.3%,26.6%,19.1%,24.8%,17.1%,21.9%,,12.3%,13.1%,12.9%
Cc1nc2sccn2c1-c1nnc(SCc2ccccc2)o1,89.2%,85.6%,106%,80.6%,82.8%,90%,80.2%,92.7%,94.8%,87%,87.5%,86.6%,74.2%,110%,92.6%,85.2%,87.8%,91.3%,88.1%,
COc1ccccc1NC(=O)N/N=C/c1c[nH]c2ccccc12,13.8%,4.72% (active),20.8%,40.6%,20%,4.48% (active),20.3%,-51.2% (active),,-24.9% (active),12.3%,23.2%,39.1%,33.2%,25.8%,,60.6%,17.4%,7.13% (active),35.2%
Cc1ccc(C(=O)Nc2cc(-c3ccccc3)cc(C(F)(F)F)c2)cc1C#Cc1cnc2cccnn12,57.7%,34.8%,112%,92.3%,74.9%,26%,46.1%,39.4%,,58.7%,63%,65.9%,56.5%,79.3%,59.9%,70.4%,133%,38.1%,35.5%,65.8%
COc1ccc2c(c1)C(Sc1ccc(Cl)cc1)c1c(nc(N)c(C#N)c1N)O2 (stereo unspecified),58.9%,75.2%,36.9%,65.1%,51.9%,36.5%,64.3%,-2.6% (active),99.8%,79.5%,43.8%,55.7%,26.5%,99.1%,60.1%,51.9%,84.4%,-10.6% (active),-1.37% (active),
O=C(CSc1nnc(-c2ccc(-c3nc4ccc(Cl)cc4[nH]3)cc2)o1)Nc1ccccc1,25.2%,41%,-16.8% (active),-42.4% (active),-79.2% (active),13.2%,7.34% (active),-65.6% (active),-89.2% (active),54.5%,21.1%,4.03% (active),60.6%,114%,-56.4% (active),-33.5% (active),130%,41.5%,10.7%,
c1n[nH]cc1-c1nc2ccc3cn[nH]c3c2c2c1CCCC2,96.2%,95.5%,108%,82.2%,88%,81.7%,81.4%,69.9%,,104%,69.1%,74.3%,61.1%,104%,73.5%,39.2%,93.8%,104%,92.7%,73.4%
CCCCCCCCCc1ccc(C(=O)Nc2cc(C)ccc2C(=O)OC)cc1,103%,98.9%,117%,106%,112%,102%,83.7%,102%,,111%,109%,101%,98.4%,121%,109%,98.8%,128%,87.9%,97.5%,105%
